{"source": "PubChem BioAssay AID1159580", "about": "(chemical genetic matrix, 2015)", "assay": "chemical genetic growth profiling, strain panel (AID 1159580);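 further: tested at 20 µM; growth read once vehicle control cultures reached saturation at 30 °C; 1 = growth at the plate median or of vehicle wells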", "conditions": "S. cerevisiae deletion strains, growth OD", "note": "Values joined by “and” are separate entries in the source; they are usually repeats but may differ in a detail not shown here. Equal values may be shown once. Screen size: about 5,500 compounds; about 2,000 (36%) were called active. About 18% were inconclusive and are not listed. No stated cut-off is given here; in the data, active means normalized growth mostly below about 0.91 (no sharp cut-off); inconclusive means no clear call, values can overlap the other calls; inactive means mostly above about 0.92. The list shows a part of the results."}
{"smiles": "C#C[C@]1(O)CCC2C3CCC4=Cc5oncc5C[C@]4(C)C3CC[C@@]21C", "note": "(stereo partly specified)", "values": [{"measurement": "normalized growth", "setting": "locus YAL021C, strain ccr4, stronger effect = lower value", "result": "1.05 (inactive)"}, {"measurement": "normalized growth", "setting": "locus YAL026C, strain drs2, stronger effect = lower value", "result": "0.977 (inactive)"}, {"measurement": "normalized growth", "setting": "locus YAL030W, strain snc1, stronger effect = lower value", "result": "0.94 (inactive)"}, {"measurement": "normalized growth", "setting": "locus YBL061C, strain skt5, stronger effect = lower value", "result": "0.941 (inactive)"}, {"measurement": "normalized growth", "setting": "locus YBR009C, strain hhf1, stronger effect = lower value", "result": "0.918 (inactive)"}, {"measurement": "normalized growth", "setting": "locus YBR021W, strain FUR4, stronger effect = lower value", "result": "1.01 (inactive)"}, {"measurement": "normalized growth", "setting": "locus YBR023C, strain chs3, stronger effect = lower value", "result": "0.958 (inactive)"}, {"measurement": "normalized growth", "setting": "locus YBR171W, strain sec66, stronger effect = lower value", "result": "0.937 (inactive)"}, {"measurement": "normalized growth", "setting": "locus YBR229C, strain ROT2, stronger effect = lower value", "result": "0.898 (active)"}, {"measurement": "normalized growth", "setting": "locus YBR231C, strain swc5, stronger effect = lower value", "result": "0.966 (inactive)"}, {"measurement": "normalized growth", "setting": "locus YBR279W, strain paf1, stronger effect = lower value", "result": "0.969 (inactive)"}, {"measurement": "normalized growth", "setting": "locus YCL011C, strain gbp2, stronger effect = lower value", "result": "0.97 (inactive)"}, {"measurement": "normalized growth", "setting": "locus YCL016C, strain dcc1, stronger effect = lower value", "result": "0.996 (inactive)"}, {"measurement": "normalized growth", "setting": "locus YCL029C, strain bik1, stronger effect = lower value", "result": "0.919 (inactive)"}, {"measurement": "normalized growth", "setting": "locus YCL061C, strain MRC1, stronger effect = lower value", "result": "0.943 (inactive)"}, {"measurement": "normalized growth", "setting": "locus YCL069W, strain vba3, stronger effect = lower value", "result": "0.956 (inactive)"}, {"measurement": "normalized growth", "setting": "locus YCR088W, strain abp1, stronger effect = lower value", "result": "0.943 (inactive)"}, {"measurement": "normalized growth", "setting": "locus YDL005C, strain med2, stronger effect = lower value", "result": "0.954 (inactive)"}, {"measurement": "normalized growth", "setting": "locus YDL035C, strain GPR1, stronger effect = lower value", "result": "0.94 (inactive)"}, {"measurement": "normalized growth", "setting": "locus YDL040C, strain nat1, stronger effect = lower value", "result": "0.958 (inactive)"}, {"measurement": "normalized growth", "setting": "locus YDL074C, strain BRE1, stronger effect = lower value", "result": "0.725 (active)"}, {"measurement": "normalized growth", "setting": "locus YDL101C, strain DUN1, stronger effect = lower value", "result": "0.906 (inactive)"}, {"measurement": "normalized growth", "setting": "locus YDL185W, strain tfp1, stronger effect = lower value", "result": "0.932 (inactive)"}, {"measurement": "normalized growth", "setting": "locus YDL192W, strain arf1, stronger effect = lower value", "result": "0.933 (inactive)"}, {"measurement": "normalized growth", "setting": "locus YDR001C, strain nth1, stronger effect = lower value", "result": "0.961 (inactive)"}, {"measurement": "normalized growth", "setting": "locus YDR069C, strain doa4, stronger effect = lower value", "result": "0.96 (inactive)"}, {"measurement": "normalized growth", "setting": "locus YDR101C, strain arx1, stronger effect = lower value", "result": "0.887 (active)"}, {"measurement": "normalized growth", "setting": "locus YDR137W, strain rgp1, stronger effect = lower value", "result": "0.859 (inactive)"}, {"measurement": "normalized growth", "setting": "locus YDR150W, strain NUM1, stronger effect = lower value", "result": "0.929 (inactive)"}, {"measurement": "normalized growth", "setting": "locus YDR159W, strain sac3, stronger effect = lower value", "result": "0.839 (active)"}, {"measurement": "normalized growth", "setting": "locus YDR162C, strain NBP2, stronger effect = lower value", "result": "0.866 (inactive)"}, {"measurement": "normalized growth", "setting": "locus YDR195W, strain ref2", "result": "0.978 (inactive)"}, {"measurement": "normalized growth", "setting": "locus YDR297W, strain sur2, stronger effect = lower value", "result": "0.937 (inactive)"}, {"measurement": "normalized growth", "setting": "locus YDR318W, strain mcm21, stronger effect = lower value", "result": "0.891 (active)"}, {"measurement": "normalized growth", "setting": "locus YDR334W, strain swr1, stronger effect = lower value", "result": "0.965 (inactive)"}, {"measurement": "normalized growth", "setting": "locus YDR335W, strain msn5, stronger effect = lower value", "result": "0.95 (inactive)"}, {"measurement": "normalized growth", "setting": "locus YDR388W, stronger effect = lower value", "result": "0.957 (inactive)"}, {"measurement": "normalized growth", "setting": "locus YDR392W, strain spt3, stronger effect = lower value", "result": "0.542 (active)"}, {"measurement": "normalized growth", "setting": "locus YDR502C, strain sam2, stronger effect = lower value", "result": "0.887 (active)"}, {"measurement": "normalized growth", "setting": "locus YEL003W, strain gim4, stronger effect = lower value", "result": "0.932 (inactive)"}, {"measurement": "normalized growth", "setting": "locus YEL037C, strain rad23, stronger effect = lower value", "result": "0.971 (inactive)"}, {"measurement": "normalized growth", "setting": "locus YEL061C, strain CIN8 (second series), stronger effect = lower value", "result": "0.958 (inactive)"}, {"measurement": "normalized growth", "setting": "locus YEL061C, strain CIN8, stronger effect = lower value", "result": "0.93 (inactive)"}, {"measurement": "normalized growth", "setting": "locus YER015W, strain faa2, stronger effect = lower value", "result": "0.961 (inactive)"}, {"measurement": "normalized growth", "setting": "locus YER016W, strain bim1, stronger effect = lower value", "result": "0.969 (inactive)"}, {"measurement": "normalized growth", "setting": "locus YER110C, stronger effect = lower value", "result": "0.933 (inactive)"}, {"measurement": "normalized growth", "setting": "locus YER111C, strain swi4, stronger effect = lower value", "result": "0.978 (inactive)"}, {"measurement": "normalized growth", "setting": "locus YER155C, strain BEM2 (second series), stronger effect = lower value", "result": "0.828 (active)"}, {"measurement": "normalized growth", "setting": "locus YER155C, strain BEM2, stronger effect = lower value", "result": "0.903 (active)"}, {"measurement": "normalized growth", "setting": "locus YER167W, strain BCK2, stronger effect = lower value", "result": "0.939 (inactive)"}, {"measurement": "normalized growth", "setting": "locus YFR010W, strain ubp6, stronger effect = lower value", "result": "0.927 (inactive)"}, {"measurement": "normalized growth", "setting": "locus YGL078C, strain dbp3, stronger effect = lower value", "result": "0.962 (inactive)"}, {"measurement": "normalized growth", "setting": "locus YGL086W, strain mad1, stronger effect = lower value", "result": "0.85 (active)"}, {"measurement": "normalized growth", "setting": "locus YGL167C, strain pmr1, stronger effect = lower value", "result": "0.942 (inactive)"}, {"measurement": "normalized growth", "setting": "locus YGL173C, strain kem1, stronger effect = lower value", "result": "0.929 (inactive)"}, {"measurement": "normalized growth", "setting": "locus YGL227W, strain vid30, stronger effect = lower value", "result": "0.958 (inactive)"}, {"measurement": "normalized growth", "setting": "locus YGL240W, strain doc1, stronger effect = lower value", "result": "0.94 (inactive)"}, {"measurement": "normalized growth", "setting": "locus YGL248W, strain PDE1, stronger effect = lower value", "result": "0.892 (inactive)"}, {"measurement": "normalized growth", "setting": "locus YGL253W, strain hxk2, stronger effect = lower value", "result": "0.946 (inactive)"}, {"measurement": "normalized growth", "setting": "locus YGR135W, strain pre9, stronger effect = lower value", "result": "0.999 (inactive)"}, {"measurement": "normalized growth", "setting": "locus YGR252W, strain gcn5, stronger effect = lower value", "result": "0.99 (inactive)"}, {"measurement": "normalized growth", "setting": "locus YHR013C, strain ard1, stronger effect = lower value", "result": "1.01 (inactive)"}, {"measurement": "normalized growth", "setting": "locus YHR027C, strain rpn1, stronger effect = lower value", "result": "0.979 (inactive)"}, {"measurement": "normalized growth", "setting": "locus YHR030C, strain SLT2, stronger effect = lower value", "result": "0.825 (active) and 0.957 (inactive)"}, {"measurement": "normalized growth", "setting": "locus YHR079C, strain IRE1 (second series), stronger effect = lower value", "result": "0.924 (active)"}, {"measurement": "normalized growth", "setting": "locus YHR079C, strain IRE1, stronger effect = lower value", "result": "0.964 (inactive)"}, {"measurement": "normalized growth", "setting": "locus YHR094C, strain hxt1, stronger effect = lower value", "result": "0.939 (inactive)"}, {"measurement": "normalized growth", "setting": "locus YHR129C, strain ARP1, stronger effect = lower value", "result": "0.889 (active)"}, {"measurement": "normalized growth", "setting": "locus YHR142W, strain chs7, stronger effect = lower value", "result": "0.888 (inactive)"}, {"measurement": "normalized growth", "setting": "locus YHR200W, strain rpn10, stronger effect = lower value", "result": "0.912 (active)"}, {"measurement": "normalized growth", "setting": "locus YIL066C, strain RNR3, stronger effect = lower value", "result": "0.785 (active)"}, {"measurement": "normalized growth", "setting": "locus YIL073C, strain SPO22, stronger effect = lower value", "result": "0.871 (inactive)"}, {"measurement": "normalized growth", "setting": "locus YIL125W, strain kgd1, stronger effect = lower value", "result": "0.917 (active)"}, {"measurement": "normalized growth", "setting": "locus YIR030C, strain dcg1, stronger effect = lower value", "result": "0.927 (active)"}, {"measurement": "normalized growth", "setting": "locus YJL092W, strain hpr5, stronger effect = lower value", "result": "0.934 (inactive)"}, {"measurement": "normalized growth", "setting": "locus YJL095W, strain BCK1 (second series), stronger effect = lower value", "result": "0.976 (inactive)"}, {"measurement": "normalized growth", "setting": "locus YJL095W, strain BCK1, stronger effect = lower value", "result": "0.729 (active) and 0.973 (inactive)"}, {"measurement": "normalized growth", "setting": "locus YJL115W, strain asf1, stronger effect = lower value", "result": "0.952 (inactive)"}, {"measurement": "normalized growth", "setting": "locus YJL129C, strain trk1, stronger effect = lower value", "result": "0.83 (active)"}, {"measurement": "normalized growth", "setting": "locus YJL134W, strain LCB3, stronger effect = lower value", "result": "0.944 (inactive)"}, {"measurement": "normalized growth", "setting": "locus YJL154C, strain vps35, stronger effect = lower value", "result": "0.961 (inactive)"}, {"measurement": "normalized growth", "setting": "locus YJL164C, strain tpk1, stronger effect = lower value", "result": "0.973 (inactive)"}, {"measurement": "normalized growth", "setting": "locus YJL166W, strain qcr8, stronger effect = lower value", "result": "0.899 (active)"}, {"measurement": "normalized growth", "setting": "locus YJL168C, strain set2, stronger effect = lower value", "result": "0.941 (inactive)"}, {"measurement": "normalized growth", "setting": "locus YJL187C, strain SWE1 (second series), stronger effect = lower value", "result": "0.904 (inactive)"}, {"measurement": "normalized growth", "setting": "locus YJR043C, strain POL32, stronger effect = lower value", "result": "0.93 (inactive)"}]}
